Data published in PubChem BioAssay AID1159580 (chemical genetic matrix, 2015).
Among all 5,500 compounds or so, about 2,000 (36%) were called active. Not shown: some 18% with an inconclusive outcome. Cut-off read from the data, not from the text of the source: active = normalized growth mostly below about 0.91 (no sharp cut-off); inconclusive = no clear call, values can overlap the other calls; inactive = mostly above about 0.92. Some of the results follow.

Experiment: chemical genetic growth profiling, strain panel (AID 1159580);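 note: tested at 20 µM; growth read once vehicle control cultures reached saturation at 30 °C; 1 = growth at the plate median or of vehicle wells; lower values mean less growth of the strain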
Conditions: S. cerevisiae deletion strains, growth OD
[1] = locus YDL101C, strain DUN1, hits give low values
[2] = locus YHR030C, strain SLT2, hits give low values
[3] = locus YAL013W, strain DEP1, hits give low values
[4] = locus YBR229C, strain ROT2, hits give low values
[5] = locus YDR150W, strain NUM1, hits give low values
[6] = locus YEL061C, strain CIN8, hits give low values
[7] = locus YGR078C, strain PAC10, hits give low values
[8] = locus YHR087W, strain rtc3, hits give low values
[9] = locus YJL187C, strain SWE1, hits give low values
[10] = locus YJR043C, strain POL32, hits give low values
[11] = locus YJR075W, strain HOC1, hits give low values
[12] = locus YLR039C, strain RIC1, hits give low values
[13] = locus YLR058C, strain SHM2 (second series), hits give low values
[14] = locus YLR085C, strain ARP6, hits give low values
[15] = locus YLR262C, strain YPT6, hits give low values
[16] = locus YML094W, strain GIM5, hits give low values
[17] = locus YMR219W, strain ESC1, hits give low values
[18] = locus YMR263W, strain SAP30, hits give low values
[19] = locus YMR307W, strain GAS1, hits give low values
[20] = locus YNL153C, strain GIM3, hits give low values
[21] = locus YNL298W, strain CLA4 (second series), hits give low values
[22] = locus YNL322C, strain KRE1, hits give low values
[23] = locus YNR030W, strain Alg12, hits give low values
[24] = locus YPL055C, strain LGE1, hits give low values
[25] = locus YPL241C, strain CIN2, hits give low values
[26] = locus YPR135W, strain CTF4, hits give low values

Measured: normalized growth

Nc1ccc(N2CCN(c3ccc(C(F)(F)F)cn3)CC2)nc1
active: [2] 0.724
inactive: locus YAR019C, strain CDC15, hits give low values 0.974 | locus YBL105C, strain PKC1, hits give low values 0.984 | locus YBR135W, strain CKS1, hits give low values 0.969 | locus YBR136W, strain MEC1, hits give low values 0.983 | locus YBR160W, strain CDC28, hits give low values 0.964 | locus YDL017W, strain CDC7, hits give low values 0.98 | locus YDL028C, strain MPS1, hits give low values 0.949 | [1] 0.987 | locus YDL108W, strain KIN28, hits give low values 0.966 | locus YDL132W, strain cdc53, hits give low values 0.992 | locus YDL214C, strain PRR2, hits give low values 0.927 | locus YDR052C, strain DBF4, hits give low values 0.988 | locus YDR054C, strain cdc34, hits give low values 0.994 | locus YDR226W, strain ADK1, hits give low values 0.975 | locus YDR477W, strain SNF1, hits give low values 0.862 | locus YER123W, strain YCK3, hits give low values 0.879 | locus YER133W, strain GLC7, hits give low values 0.916 | locus YFL009W, strain cdc4, hits give low values 0.968 | locus YFL029C, strain CAK1, hits give low values 0.971 | locus YFR003C, strain YPI1, hits give low values 0.981 | locus YFR019W, strain FAB1, hits give low values 0.862 | locus YFR028C, strain CDC14, hits give low values 0.982 | locus YGR040W, strain KSS1, hits give low values 0.865 | locus YGR052W, strain FMP48, hits give low values 0.968 | locus YGR092W, strain DBF2, hits give low values 0.722 | locus YHR079C, strain IRE1, hits give low values 0.948 | locus YHR082C, strain KSP1, hits give low values 0.966 | locus YHR205W, strain SCH9, hits give low values 0.986 | locus YIL147C, strain SLN1, hits give low values 0.973 | locus YJL095W, strain BCK1, hits give low values 0.809 | locus YJL128C, strain PBS2, hits give low values 1.02 | locus YJL157C, strain FAR1, hits give low values 0.921 | locus YJR016C, strain ILV3, hits give low values 0.976 | locus YJR066W, strain TOR1 (second series), hits give low values 0.775 | locus YJR066W, strain TOR1, hits give low values 0.879 | locus YKL048C, strain ELM1, hits give low values 1.03 | locus YKL067W, strain YNK1, hits give low values 0.91 | locus YKL101W, strain HSL1, hits give low values 0.98 | locus YKL193C, strain SDS22, hits give low values 0.983 | locus YKL203C, strain TOR2, hits give low values 0.976 | locus YLR113W, strain HOG1, hits give low values 0.991 | locus YLR133W, strain CKI1, hits give low values 0.96 | locus YLR403W, strain SFP1, hits give low values 0.9 | locus YML070W, strain DAK1, hits give low values 0.917 | locus YMR001C, strain CDC5, hits give low values 0.977 | locus YMR205C, strain PFK2 (second series), hits give low values 0.952 | locus YMR277W, strain FCP1, hits give low values 0.952 | locus YNL006W, strain LST8, hits give low values 0.967 | locus YNL020C, strain ARK1, hits give low values 0.95 | locus YNL161W, strain CBK1, hits give low values 0.991 | locus YNL183C, strain NPR1, hits give low values 1.01 | locus YNL207W, strain RIO2, hits give low values 0.959 | locus YNL222W, strain SSU72, hits give low values 0.956 | locus YNL307C, strain MCK1 (second series), hits give low values 0.916 | locus YOL078W, strain AVO1, hits give low values 0.982 | locus YOL136C, strain PFK27, hits give low values 0.928 | locus YOR061W, strain CKA2, hits give low values 0.943 | locus YOR119C, strain RIO1, hits give low values 0.923 | locus YOR231W, strain MKK1, hits give low values 0.904 | locus YOR329C, strain SCD5, hits give low values 0.986 | locus YPL031C, strain PHO85, hits give low values 0.876 | locus YPL153C, strain RAD53, hits give low values 0.835 | locus YPL204W, strain HRR25, hits give low values 0.828 | locus YPL209C, strain IPL1, hits give low values 0.991 | locus YPL256C, strain CLN2, hits give low values 0.983 | locus YPR025C, strain CCL1, hits give low values 0.981 | locus YPR106W, strain ISR1, hits give low values 1.01 | locus YPR111W, strain DBF20, hits give low values 1.02 | strain NNK1, hits give low values 0.984 | strain TSCII, hits give low values 0.97

FC(F)(F)c1ccc(-n2cncn2)nc1
active: [14] 1.24 [resistant]
inactive: [3] 1.03 | [4] 1.01 | [1] 1 | [5] 0.988 | [6] 1.01 | [7] 1.01 | locus YGR229C, strain SMI1, hits give low values 1.01 | [2] 1.09 | [8] 1.02 | [9] 1.01 | [10] 1.02 | [11] 0.99 | [12] 1.04 | [13] 1 | [15] 1.01 | [16] 1.07 | [17] 1.01 | [18] 1.01 | [19] 1.08 | [20] 0.996 | [21] 1.07 | [22] 1 | [23] 1.04 | locus YOL006C, strain TOP1, hits give low values 1.25 | [24] 1.07 | [25] 1 | [26] 1.15

Cc1onc(-c2c(F)cccc2Cl)c1C(=O)N1CCN(c2ncccc2C(F)(F)F)CC1
inactive: [3] 0.98 | [4] 0.975 | [1] 0.977 | locus YDL134C, strain PPH21, hits give low values 0.993 | [5] 0.972 | [6] 0.952 | [7] 1.01 | [2] 0.928 | [8] 0.964 | [9] 0.988 | [10] 1 | [11] 1.01 | locus YKL190W, strain CNB1, hits give low values 1 | [12] 0.993 | [13] 0.987 | [14] 1.02 | [15] 0.98 | [16] 0.969 | [17] 0.984 | [18] 1.01 | [19] 1.07 | [20] 1 | [21] 0.965 | [22] 0.977 | [23] 0.99 | [24] 0.977 | [25] 1.08 | [26] 0.993
